Inconclusive results are not listed. Calls of active or inactive are those of the source. The call rests on the fitted dose curve; in most records, active means well fitted inhibition curve with a large enough effect; inconclusive means small, poorly fitted or top-dose-only effect, or effect the other way; inactive means flat fitted curve, though single readings scatter. Bridge positions count the residues as written; N and C are the ends. Square brackets hold non-standard residues; d marks the D form. Peptide text beside a SMILES is read from it. * marks the point of attachment. ξ: configuration not given here. Ileψ(thiazoline)Cys = CC[C@H](C)[C@H](N)C1=N[C@H](C(=O)*)CS1; ξDab(CH2SO3H) = NC(CCNCS(=O)(=O)O)C(=O)O; d(aIle) = CC[C@H](C)[C@@H](N)C(=O)O; Heptanoyl(6-Me) = CC(C)CCCCC(=O)*; dOrn = NCCC[C@@H](N)C(=O)O; Orn = NCCC[CH](N)C(=O)O; Dab = NCC[CH](N)C(=O)O
The compounds below were run against ATP-dependent 6-phosphofructokinase (Trypanosoma brucei brucei) (UniProt O15648) (assay: qHTS Assay to Find Inhibitors of T. brucei phosphofructokinase: hit validation (AID 492961;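 further: luminescence reports ADP formed as PFK phosphorylates fructose-6-phosphate with ATP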)). Conditions: T. brucei PFK, ADP-Glo luminescence; series mostly up to 51.4 µM; activity change, negative = inhibition: at the top concentration.
ATP-dependent 6-phosphofructokinase (Trypanosoma brucei brucei), sequence (O15648 whole entry, looked up): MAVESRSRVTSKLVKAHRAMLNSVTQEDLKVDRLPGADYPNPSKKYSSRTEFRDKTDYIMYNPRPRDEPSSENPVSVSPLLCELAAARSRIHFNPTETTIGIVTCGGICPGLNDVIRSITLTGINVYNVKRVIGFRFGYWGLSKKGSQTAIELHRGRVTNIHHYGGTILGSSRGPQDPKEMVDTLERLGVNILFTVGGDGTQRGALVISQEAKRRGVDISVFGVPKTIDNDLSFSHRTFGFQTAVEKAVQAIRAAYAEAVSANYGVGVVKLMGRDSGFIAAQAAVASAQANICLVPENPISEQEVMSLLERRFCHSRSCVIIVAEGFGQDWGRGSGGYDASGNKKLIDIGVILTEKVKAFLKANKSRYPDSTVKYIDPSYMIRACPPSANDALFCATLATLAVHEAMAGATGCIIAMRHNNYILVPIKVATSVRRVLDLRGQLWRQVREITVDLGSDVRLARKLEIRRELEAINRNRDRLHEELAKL
Summary of the method: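 Inhibition of parasite PFK is measured as reduced ADP formation, quantified via luciferase after ATP depletion. Assay used 0.1 mM ATP, 0.5 mM F6P, 1.25 nM enzyme, 45 min incubation.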
With `CC(C)C(NC(=O)C(CC(=O)O)NC(=O)C(CCCCN)NC(=O)C(N)CCCN=C(N)N)C(=O)NC(Cc1ccc(O)cc1)C(=O)O` (configuration not stated) (H-RKDVY-OH; configuration not given here) the “activity change, negative = inhibition” value was 10.2% (inactive).
In the case of `CCC(C)C1NC(=O)C(Cc2ccc(O)cc2)NC(=O)C(N)CSSCC(C(=O)N2CCCC2C(=O)NC(CC(C)C)C(=O)NCC(N)=O)NC(=O)C(CC(N)=O)NC(=O)C(CCC(N)=O)NC1=O` (configuration not stated), the “activity change, negative = inhibition” value is reported as -9.35% (inactive).
For `C[C@H](N)Cc1ccccc1`, the “activity change, negative = inhibition” value was -6.35% (inactive).
With `CC(C)CC1NC(=O)C(CCCN)NC(=O)C(C(C)C)NC(=O)C2CCCN2C(=O)C(Cc2ccccc2)NC(=O)C(CC(C)C)NC(=O)C(CCCN)NC(=O)C(C(C)C)NC(=O)C2CCCN2C(=O)C(Cc2ccccc2)NC1=O` (configuration not stated) (cyclo(FPV[Orn]LFPV[Orn]L); configuration not given here) the “activity change, negative = inhibition” value was -1.12% (inactive).
With `C[C@]12C=CC(=O)C=C1CC[C@@H]1C2CC[C@]2(C)OC(=O)CCC12` (some centres not stated) the “activity change, negative = inhibition” value was -6.34% (inactive).
For `OCC(O)[C@H]1O[C@@H]2O[C@H](C(Cl)(Cl)Cl)O[C@@H]2[C@H]1O` (some centres not stated), the “activity change, negative = inhibition” value was 6.41% (inactive).
`CC1(C)[C@@H](C=C(Cl)Cl)[C@@H]1C(=O)OCc1c(F)c(F)cc(F)c1F` was tested, and the “activity change, negative = inhibition” value was -3.18% (inactive).
In the case of `CCC1NC(=O)C(NC(=O)c2ncccc2O)C(C)OC(=O)C(c2ccccc2)NC(=O)C2CC(=O)CCN2C(=O)C(Cc2ccccc2)N(C)C(=O)C2CCCN2C1=O` (configuration not stated), the “activity change, negative = inhibition” value is reported as 25.5% (inactive).
With `CC1(C)S[C@@H]2[C@H](N)C(=O)N2C1C(=O)O` (some centres not stated) the “activity change, negative = inhibition” value was -0.372% [at 24.3 µM] (inactive).
`CC(C)C[C@H](NC(=O)[C@@H](Cc1c[nH]c2ccccc12)NC(=O)[C@@H](Cc1ccc(O)cc1)NC(=O)[C@@H](CO)NC(=O)[C@@H](Cc1c[nH]c2ccccc12)NC(=O)C(Cc1cnc[nH]1)NC(=O)C1CCC(=O)N1)C(=O)N[C@@H](CCCN=C(N)N)C(=O)N1CCC[C@@H]1C(=O)NCC(N)=O` (some centres not stated) was tested, and the “activity change, negative = inhibition” value was 6.25% (inactive).
In the case of `CCNC(=O)[C@@H]1CCCN1C(=O)[C@H](CCCN=C(N)N)NC(=O)[C@H](CC(C)C)NC(=O)[C@@H](Cc1c[nH]c2ccccc12)NC(=O)[C@H](Cc1ccc(O)cc1)NC(=O)[C@H](CO)NC(=O)[C@H](Cc1c[nH]c2ccccc12)NC(=O)[C@H](Cc1cnc[nH]1)NC(=O)[C@@H]1CCC(=O)N1`, the “activity change, negative = inhibition” value is reported as -0.772% (inactive).
`C=C1Nc2ccccc2C(=O)N1c1ccccc1C` was tested, and the “activity change, negative = inhibition” value was 3.21% (inactive).
With `CC1OC(O[C@H]2C[C@@H](O)[C@]3(CO)[C@@H]4C(CC[C@]3(O)C2)[C@@]2(O)CC[C@H](C3=CC(=O)OC3)[C@@]2(C)C[C@H]4O)C(O)C(O)C1O` (some centres not stated) the “activity change, negative = inhibition” value was 3.28% (inactive).
`O=[N+]([O-])OC1CO[C@H]2C(O[N+](=O)[O-])COC12` (some centres not stated) was tested, and the “activity change, negative = inhibition” value was -1.67% (inactive).
`CCOC(=O)/C=C(C)/C=C/CC(C)CCCC(C)C` (configuration not stated) was tested, and the “activity change, negative = inhibition” value was 1.17% (inactive).
For `[S]=[Sb][S][Sb]=[S]`, the “activity change, negative = inhibition” value was 5.49% (inactive).
For `CN1C2CCC1C(C(=O)O)C(OC(=O)c1ccccc1)C2` (configuration not stated), the “activity change, negative = inhibition” value was -3.53% (inactive).
For `C[C@@H]1CC[C@H]2[C@@H](C)C(=O)O[C@@H]3OC4(C)CC[C@@H]1C32OO4` (some centres not stated), the “activity change, negative = inhibition” value was 0.854% (inactive).
In the case of `Cc1ccc2c(c1)[C@@H]1CN(C)CC[C@H]1N2`, the “activity change, negative = inhibition” value is reported as -2.4% (inactive).
In the case of `Nc1nc(O)c(-c2ccccc2)o1`, the “activity change, negative = inhibition” value is reported as 6.46% (inactive).
With `C=CC[N+]1(C)CCC23c4c5ccc(O)c4O[C@H]2C(=O)CC[C@@]3(O)C1C5` (some centres not stated) the “activity change, negative = inhibition” value was 7.33% (inactive).
`OC[C@@H](O)[C@H]1O[C@@H]2OC(C(Cl)(Cl)Cl)O[C@H]2[C@H]1O` (some centres not stated) was tested, and the “activity change, negative = inhibition” value was 4.23% (inactive).
In the case of `CCCCCCC(=O)O[C@H]1CC[C@H]2[C@@H]3CCC4CC(=O)C=C(C)[C@]4(C)[C@H]3CC[C@]12C` (some centres not stated), the “activity change, negative = inhibition” value is reported as 1.93% (inactive).
For `CCC(C)C1NC(=O)C(CCNCS(=O)(=O)O)NC(=O)C(NC(=O)C(CCNCS(=O)(=O)O)NC(=O)C(NC(=O)C(CCNCS(=O)(=O)O)NC(=O)CCCCC(C)C)C(C)O)CCNC(=O)C(C(C)O)NC(=O)C(CCNCS(=O)(=O)O)NC(=O)C(CCNCS(=O)(=O)O)NC(=O)C(C(C)CC)NC1=O` (configuration not stated) ({Heptanoyl(6-Me)}-[ξDab(CH2SO3H)]T[ξDab(CH2SO3H)][Dab][ξDab(CH2SO3H)]II[ξDab(CH2SO3H)][ξDab(CH2SO3H)]T; lactam 4-C; configuration not given here), the “activity change, negative = inhibition” value was 11.2% (inactive).
`CC[C@H](C)[C@H](N)C1=N[C@H](C(=O)N[C@@H](CC(C)C)C(=O)N[C@@H](CCC(=O)O)C(=O)N[C@@H](C(=O)N[C@H]2CCCCNC(=O)[C@@H](CC(N)=O)NC(=O)[C@@H](CC(=O)O)NC(=O)[C@@H](Cc3cnc[nH]3)NC(=O)[C@@H](Cc3ccccc3)NC(=O)[C@@H]([C@@H](C)CC)NC(=O)[C@@H](CCCN)NC2=O)[C@@H](C)CC)CS1` ({Ileψ(thiazoline)Cys}-LE[d(aIle)]K[dOrn][d(aIle)][dF][dH][dD][dN]; lactam 4-C) was tested, and the “activity change, negative = inhibition” value was -8% [at 24.3 µM] (inactive).
For `Cc1cc(C)cc(C(=O)OC2CC3CCC(C2)N3C)c1` (configuration not stated), the “activity change, negative = inhibition” value was -5.09% (inactive).
For `CC(C)CC(NC(=O)C(COC(C)(C)C)NC(=O)C(Cc1ccc(O)cc1)NC(=O)C(CO)NC(=O)C(Cc1c[nH]c2ccccc12)NC(=O)C(Cc1cnc[nH]1)NC(=O)C1CCC(=O)N1)C(=O)NC(CCCN=C(N)N)C(=O)N1CCCC1C(=O)NNC(N)=O` (configuration not stated), the “activity change, negative = inhibition” value was -4.36% (inactive).
With `CCCN1CCCC2Cc3nc(N)ncc3CC21` (configuration not stated) the “activity change, negative = inhibition” value was -3.03% (inactive).
`CNCC(=O)NC(CCCN=C(N)N)C(=O)NC(C(=O)NC(Cc1ccc(O)cc1)C(=O)NC(C(=O)NC(Cc1cnc[nH]1)C(=O)N1CCCC1C(=O)NC(C)C(=O)O)C(C)C)C(C)C` (configuration not stated) was tested, and the “activity change, negative = inhibition” value was 3.59% (inactive).
In the case of `COc1ccc2c3c1O[C@H]1[C@@H](O)C=C[C@H]4C(C2)NCCC341` (some centres not stated), the “activity change, negative = inhibition” value is reported as 4.25% (inactive).
`CCCCCC(O)C1C(=O)OC(C)C(O)\C=C/C=C\C=C/C=C\C=C(\C)C(O)C(O)C(O)CC(O)CC(O)CC(O)CC(O)CC1O` (configuration not stated) was tested, and the “activity change, negative = inhibition” value was -7.41% (inactive).
With `CCCCCc1cc(O)c2c(c1)OC(C)(C)C1CC=C(C)CC21` (configuration not stated) the “activity change, negative = inhibition” value was 0% (inactive).

— PubChem BioAssay (NCATS)
On the % scale 0 is the no-effect control and ±100 the full control effect.
